Test results published in PubChem BioAssay (NCI).
About 83,000 compounds went through this panel and 20% of them were active in at least one assay; those are over-represented in the sample as a whole.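 Percent growth is the endpoint: 0 to 100 indicates growth inhibition (40 means 60% inhibition), 0 means no net growth, and negative values indicate cell death.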 Unmarked numbers belong to inactive results. The source made the active and inactive calls. The calls were made as follows: active = growth percent below 10; inactive = the rest.

What was measured:
Test in all cases: NCI-60 one-dose screen, 48 h (100 = growth as untreated, 0 = no growth, -100 = all killed)
Conditions in all cases: 10 µM unless noted
DU-145 prostate = test system: DU-145 prostate
K-562 leukemia = test system: K-562 leukemia
MALME-3M melanoma = test system: MALME-3M melanoma
MDA-MB-231 breast = test system: MDA-MB-231 breast
SF-268 CNS = test system: SF-268 CNS
SF-539 CNS = test system: SF-539 CNS
UACC-257 melanoma = test system: UACC-257 melanoma
M14 melanoma = test system: M14 melanoma
SF-295 CNS = test system: SF-295 CNS
RXF 393 renal = test system: RXF 393 renal

SMILES | growth (DU-145 prostate) | growth (K-562 leukemia) | growth (MALME-3M melanoma) | growth (MDA-MB-231 breast) [%] | growth (SF-268 CNS) | growth (SF-539 CNS) | growth (UACC-257 melanoma) | growth (M14 melanoma) [%] | growth (SF-295 CNS) | growth (RXF 393 renal) [%]
NC(=O)Oc1cc(OC(N)=O)cc(N(CCCl)CCCl)c1 | 34.3% | 55.2% | 80.6% | 97.9 | 39.7% | 23.3% | 57.2% | 49.4 |  | 
CC1=C(C)C(=O)O[C@@H]([C@](C)(O)[C@]2(O)CC[C@@]3(O)[C@@H]4C[C@H]5O[C@]56CC=CC(=O)[C@]6(C)[C@H]4CC[C@]23C)C1 | 7.11% (active) | 3.63% (active) | -4.58% (active) | 30.3 | -22.6% (active) | -10.1% (active) | 6.11% (active) | 11.3 | 4.3% (active) | 
OCCN=Cc1c[nH]c2ccccc12 | 114% |  | 104% | 68.6 | 107% | 99.4% | 110% | 97.3 | 89.9% | 118
COc1ccc(N)cc1N | 120% | 115% | 117% | 99 | 128% | 92.8% |  | 111 | 105% | 
O=C(O)CNCP(=O)(O)O | 121% | 101% |  | 117 | 113% | 115% | 107% |  | 107% | 121
CNC(=O)CCl | 114% | 121% | 92.5% |  | 104% | 102% | 92.5% | 105 | 105% | 110
C=CC1CN2CCC1CC2C(O)c1ccnc2ccccc12 (stereo not given) | 111% | 231% | 140% | 125 | 120% | 121% | 158% | 133 | 121% | 
